Sampled rows, rich in hits. Any-hit rate of the full collection: about 6%.
D3 ag = agonists of human D3 dopamine receptor. max activation, %. P35462. D3R DiscoveRx beta-arrestin cells, luminescence, 90 min. 410,000 compounds, 0.58% hits; in the data active means max activation above about 30%
Target sequence (P35462 whole entry, looked up): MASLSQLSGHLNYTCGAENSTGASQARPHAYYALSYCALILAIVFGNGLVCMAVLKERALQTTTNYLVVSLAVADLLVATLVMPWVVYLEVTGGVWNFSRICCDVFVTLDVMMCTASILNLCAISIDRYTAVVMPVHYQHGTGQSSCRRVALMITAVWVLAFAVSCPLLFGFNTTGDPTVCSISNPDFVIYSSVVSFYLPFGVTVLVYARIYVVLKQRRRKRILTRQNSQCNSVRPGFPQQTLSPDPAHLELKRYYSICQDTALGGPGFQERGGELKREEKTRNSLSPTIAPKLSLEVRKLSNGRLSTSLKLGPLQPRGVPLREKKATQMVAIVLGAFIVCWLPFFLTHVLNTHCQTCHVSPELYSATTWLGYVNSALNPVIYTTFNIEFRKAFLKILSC
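Cells at 1500/well, incubated overnight, then treated with pinned compounds (dopamine as control) for 90 min at 37 degrees C. DiscoveRx reagent added for 30 - 60 minutes at room temperature; luminescence read.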
D1 potentiator = human D1 dopamine receptor positive modulation. P21728. HEK293 TREx D1 cells, calcium flux, dopamine EC20 potentiation. potentiation, % at 10 µM. 360,000 compounds, 0.036% hits. AID 504651; in the data active means potentiation above about 30%
D1 antag = blocks dopamine activation of the human D1 receptor; activity change, negative = inhibition, % at 10 µM; AID 504652; 360,000 compounds, 3.2% hits; P21728; HEK293 TREx D1 cells, calcium flux, dopamine EC80; active compounds read low; in the data active means activity change below about -30%
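Compound effects on dopamine-evoked calcium signalling were measured in tetracycline-induced HEK293 Trex D1 cells. Dopamine at EC80 followed a 180 s compound pre-read, and fluorescence was tracked kinetically for 180 s more.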
DRD3 antagonist = antagonists of human D3 dopamine receptor. max response, negative = inhibition, %. 360,000 compounds, 2.5% hits. AID 652054. D3R cells, DiscoveRx beta-arrestin luminescence, antagonist mode; active compounds read low. P35462; in the data active means max response below about -50%; inconclusive means no clear call, values can overlap the other calls
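Cells plated overnight at 1500 cells/well, then exposed to library compounds with dopamine controls for 90 minutes at 37 degrees C. DiscoveRx reagent added for 30–60 minutes at room temperature; luminescence read, quantitative HTS format.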
D1 agonist = agonists of human D1 dopamine receptor. P21728. HEK293 T-REx D1 cells, calcium flux, agonist mode. activation, % at 2 µM. 360,000 compounds, 1% hits; in the data active means activation above about 30%
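Inducible HEK293 T-REx D1 cells, force-coupled to calcium signalling, were plated at 4000 cells/well with tetracycline and held overnight at 30 C. After no-wash calcium dye loading, compound-evoked calcium rise over 180 s flagged agonists.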
BCR signal inh = chronic active BCR signaling inhibition; ABC-DLBCL IkBa-CBG/CBR reporter, luminescence ratio, 4 h; Potency, µM (highest dose often 46.1 µM), most hits filed as inhibitors; 340,000 compounds, 0.05% hits; AID 493014; active means well fitted inhibition curve with a large enough effect in the signal ratio, with a control signal flat, not every such curve was filed as active; inconclusive means small, poorly fitted or top-dose-only effect, or effect the other way, or a change in a side signal; the % refers to the signal ratio
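Cell line TMD8 (human ABC DLBCL), stably expressing tet-inducible CBG68-IkBa fusion and CBR; IMDM/0.5% FBS; cpd up to 46 uM; dox induction, 4 h, 37C/5% CO2; dual luminescence; green/red ratio; MG132 control.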
Hits are given with their value; . = inactive; ? = inconclusive; / = no result given.

SMILES	D3 ag	D1 potentiator	D1 antag	DRD3 antagonist	D1 agonist	BCR signal inh
COc1ccc(OC)c(C2CC(=O)Nc3c2c(=O)[nH]c2nc4ccccc4n32)c1 (stereo not given)	.	.	.	/	.	/
COCOc1ccc(/C=C/C(=O)c2c(O)cc(OCOC)cc2OCOC)cc1	43	/	/	.	/	/
Cc1cccc(-n2nnnc2S(C)(=O)=O)c1	.	.	-51.5	/	.	?
N/C(=N\OC(=O)COc1ccc([N+](=O)[O-])cc1)c1cccnc1	.	38	.	.	.	.
Cc1ccc(Oc2ccccc2NC(=O)CSCC(=O)Nc2cc(C)on2)cc1	.	.	.	.	.	.
COc1cccc(-c2cnc(C(O)c3c(C)cc(C)cc3C)[nH]2)c1 (stereo not given)	.	/	/	.	/	/
Cc1cccc(C)c1NC(=O)C[N+](C)(C)CC(O)COc1cccc2ccccc12 (stereo not given)	.	.	.	-52	.	?
COc1ccc(Cn2c(SCc3ccc(C(=O)NC4CCCC4)cc3)nc3ccncc32)cc1	.	.	-31	/	.	/
COc1cccc(S(=O)(=O)N(C)C[C@H]2Oc3ncc(Br)cc3C(=O)N([C@@H](C)CO)C[C@@H]2C)c1	.	/	/	.	/	/
CC1(c2ccccc2)OC(C(=O)O)=CC1=O (stereo not given)	.	/	/	/	/	/
CCN1CCN(S(=O)(=O)c2ccc(Cl)c(C(=O)N(CC)CC(=O)Nc3ccc(OC)cc3)c2)CC1	.	.	.	-163	.	.
FC(F)(F)c1ccccc1NC(=S)NC1CCN(Cc2ccccc2)CC1	.	.	.	-58.1	.	.
S=C(Nc1ccccc1Cl)N1CCN(c2ccccn2)CC1	.	.	-32	.	.	.
Cc1cc(-n2ccnc(NCCc3ccc(S(N)(=O)=O)cc3)c2=O)ccc1Br	.	.	.	/	.	/
COc1ccc2c(c1O)-c1ccccc1CCN(C)C2	.	.	.	.	.	.
Cc1ccc(NC(=O)CN2C(=O)COc3ccc(S(=O)(=O)N4CCCC4)cc32)c(C)c1	.	.	-47.3	.	.	.
COC(=O)[C@@]12C[C@@H](CC(=O)N3CCN(C(=O)C4CC4)CC3)C(=O)N(CCc3ccc(OC)c(OC)c3)C1=CCC(C)(C)C2	.	/	/	.	/	/
O=C(CCNS(=O)(=O)c1ccc(Br)cc1)NC1CCC(O)CC1 (stereo not given)	.	.	-31.4	.	.	?
Cc1ccc(CS(=O)(=O)c2ncc(Cl)c(C(=O)Nc3ccc(OC(F)F)cc3)n2)cc1	.	.	.	-63	.	?
C=CCNC(=O)c1onc(CSc2ccc(F)cc2)c1C(=O)O	.	.	-34	.	.	?
Cc1ccc(C)c(N2CCN(CCCNC(=O)Cn3cccc3C(=O)c3ccccc3C)CC2)c1	.	.	-36	-57	.	.
O=C(N/N=C/c1ccc(Cl)c([N+](=O)[O-])c1)c1cc(-c2ccc3c4c(cccc24)CC3)n[nH]1	.	.	.	-58	.	?
CC(=O)NC(c1ccccc1)c1nc(-c2cc(F)cc(F)c2)cs1 (stereo not given)	.	/	/	.	/	/
CCCN1C(=O)/C(=c2\sc3nc(=O)c(Cc4ccc(C)cc4)nn3c2=O)c2ccccc21	.	.	.	.	.	.
Cc1ccc2[nH]c3c(c2c1)CN(C(=O)CN1CCSCC1)CC3	/	.	.	/	.	.
SMILES	D3 ag	D1 potentiator	D1 antag	DRD3 antagonist	D1 agonist	BCR signal inh
COc1ccc(O)c(C(=O)c2coc(=N)c(C(=O)Nc3ccc(SC(F)F)cc3)c2)c1	.	.	.	.	33	.
CC(C)(C)C(=O)N1CCN(c2nc3ccc(Br)cc3s2)CC1	.	.	.	.	.	?
CC(C)(C)OC(=O)NCCc1onc(-c2cccc([N+](=O)[O-])c2)c1C(=O)O	.	/	/	.	/	/
CCN(CC)CC(=O)Nc1sc(C)cc1C(=O)c1ccc(C)cc1	.	.	.	.	.	.
Cc1ccc(NC(=O)Nc2nnc(N(C)Cc3ccccc3)s2)cc1	.	.	.	/	.	/
CCc1ccc(NC(=O)CSc2nccn2C2CCCC2)cc1	.	.	.	/	.	.
Cc1cc(Cl)ccc1NC(=O)c1cccc(NC(=O)N2CCSc3ncccc32)c1	.	.	-48.7	/	.	/
COc1ccc(CCNCC(O)COc2cccc(C)c2)cc1OC (stereo not given)	.	/	/	/	/	/
C=CC[n+]1c(-c2ccc(C)cc2)csc1Nc1c(C)n(C)n(-c2ccccc2)c1=O	.	.	.	.	.	.
O=Cc1cc(Cl)ccc1OCCN1CCC(Cc2ccccc2)CC1	.	.	.	?	.	.
Cc1ccc(C)c(OCCCNC2CCCC2)c1C	.	.	-35.3	-72.8	41.8	.
Oc1ccccc1C1SC(c2ccccc2O)SC(c2ccccc2O)S1 (stereo not given)	.	/	/	.	/	/
CCN(CC)CCCNC(=O)C1c2ccccc2C(=O)N(C)C1c1ccc(OC)cc1 (stereo not given)	.	.	.	-52	.	.

Bioassay records as filed in PubChem BioAssay.
